# Screening data: PubChem BioAssay, Sanford-Burnham Center for Chemical Genomics
# Shown are actives, neighbours in structure and some others; about 3.2% of the full set was active somewhere.
# CRFR2-BP ag = agonists of CRF-BP/CRF-R2 complex, primary screen, cell-based, HEK293, calcium dye fluorescence, uHTS; CRF-binding protein / CRF receptor 2 complex (human); calcium dye fluorescence (FLIPR); percent of saturating CRF peptide response; activation, % at 13.2 µM; 0.46% of 350,000 active; AID 588473, 2011;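 active = activation of at least 50%, plus an integration ratio under a set limit after plate pattern correction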;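 note: plate controls were neutral control wells without compound for no effect and CRF at EC100 for full effect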
# FAS-TE inh = FAS thioesterase domain inhibitors, primary screen, biochemical, fluorescence intensity, uHTS; Fatty acid synthase (Homo sapiens), P49327; recombinant FAS-TE, OMFH fluorogenic substrate, fluorescence endpoint; inhibition, % at 15 µM; 0.67% of 360,000 active;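 active = compounds whose normalised, plate-corrected inhibition of enzyme fluorescence in the single-dose primary screen is 50% or more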;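 note: 0% = DMSO with enzyme and 100% = substrate without enzyme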
# Target sequence (P49327 whole entry, looked up, the tested form may be a part): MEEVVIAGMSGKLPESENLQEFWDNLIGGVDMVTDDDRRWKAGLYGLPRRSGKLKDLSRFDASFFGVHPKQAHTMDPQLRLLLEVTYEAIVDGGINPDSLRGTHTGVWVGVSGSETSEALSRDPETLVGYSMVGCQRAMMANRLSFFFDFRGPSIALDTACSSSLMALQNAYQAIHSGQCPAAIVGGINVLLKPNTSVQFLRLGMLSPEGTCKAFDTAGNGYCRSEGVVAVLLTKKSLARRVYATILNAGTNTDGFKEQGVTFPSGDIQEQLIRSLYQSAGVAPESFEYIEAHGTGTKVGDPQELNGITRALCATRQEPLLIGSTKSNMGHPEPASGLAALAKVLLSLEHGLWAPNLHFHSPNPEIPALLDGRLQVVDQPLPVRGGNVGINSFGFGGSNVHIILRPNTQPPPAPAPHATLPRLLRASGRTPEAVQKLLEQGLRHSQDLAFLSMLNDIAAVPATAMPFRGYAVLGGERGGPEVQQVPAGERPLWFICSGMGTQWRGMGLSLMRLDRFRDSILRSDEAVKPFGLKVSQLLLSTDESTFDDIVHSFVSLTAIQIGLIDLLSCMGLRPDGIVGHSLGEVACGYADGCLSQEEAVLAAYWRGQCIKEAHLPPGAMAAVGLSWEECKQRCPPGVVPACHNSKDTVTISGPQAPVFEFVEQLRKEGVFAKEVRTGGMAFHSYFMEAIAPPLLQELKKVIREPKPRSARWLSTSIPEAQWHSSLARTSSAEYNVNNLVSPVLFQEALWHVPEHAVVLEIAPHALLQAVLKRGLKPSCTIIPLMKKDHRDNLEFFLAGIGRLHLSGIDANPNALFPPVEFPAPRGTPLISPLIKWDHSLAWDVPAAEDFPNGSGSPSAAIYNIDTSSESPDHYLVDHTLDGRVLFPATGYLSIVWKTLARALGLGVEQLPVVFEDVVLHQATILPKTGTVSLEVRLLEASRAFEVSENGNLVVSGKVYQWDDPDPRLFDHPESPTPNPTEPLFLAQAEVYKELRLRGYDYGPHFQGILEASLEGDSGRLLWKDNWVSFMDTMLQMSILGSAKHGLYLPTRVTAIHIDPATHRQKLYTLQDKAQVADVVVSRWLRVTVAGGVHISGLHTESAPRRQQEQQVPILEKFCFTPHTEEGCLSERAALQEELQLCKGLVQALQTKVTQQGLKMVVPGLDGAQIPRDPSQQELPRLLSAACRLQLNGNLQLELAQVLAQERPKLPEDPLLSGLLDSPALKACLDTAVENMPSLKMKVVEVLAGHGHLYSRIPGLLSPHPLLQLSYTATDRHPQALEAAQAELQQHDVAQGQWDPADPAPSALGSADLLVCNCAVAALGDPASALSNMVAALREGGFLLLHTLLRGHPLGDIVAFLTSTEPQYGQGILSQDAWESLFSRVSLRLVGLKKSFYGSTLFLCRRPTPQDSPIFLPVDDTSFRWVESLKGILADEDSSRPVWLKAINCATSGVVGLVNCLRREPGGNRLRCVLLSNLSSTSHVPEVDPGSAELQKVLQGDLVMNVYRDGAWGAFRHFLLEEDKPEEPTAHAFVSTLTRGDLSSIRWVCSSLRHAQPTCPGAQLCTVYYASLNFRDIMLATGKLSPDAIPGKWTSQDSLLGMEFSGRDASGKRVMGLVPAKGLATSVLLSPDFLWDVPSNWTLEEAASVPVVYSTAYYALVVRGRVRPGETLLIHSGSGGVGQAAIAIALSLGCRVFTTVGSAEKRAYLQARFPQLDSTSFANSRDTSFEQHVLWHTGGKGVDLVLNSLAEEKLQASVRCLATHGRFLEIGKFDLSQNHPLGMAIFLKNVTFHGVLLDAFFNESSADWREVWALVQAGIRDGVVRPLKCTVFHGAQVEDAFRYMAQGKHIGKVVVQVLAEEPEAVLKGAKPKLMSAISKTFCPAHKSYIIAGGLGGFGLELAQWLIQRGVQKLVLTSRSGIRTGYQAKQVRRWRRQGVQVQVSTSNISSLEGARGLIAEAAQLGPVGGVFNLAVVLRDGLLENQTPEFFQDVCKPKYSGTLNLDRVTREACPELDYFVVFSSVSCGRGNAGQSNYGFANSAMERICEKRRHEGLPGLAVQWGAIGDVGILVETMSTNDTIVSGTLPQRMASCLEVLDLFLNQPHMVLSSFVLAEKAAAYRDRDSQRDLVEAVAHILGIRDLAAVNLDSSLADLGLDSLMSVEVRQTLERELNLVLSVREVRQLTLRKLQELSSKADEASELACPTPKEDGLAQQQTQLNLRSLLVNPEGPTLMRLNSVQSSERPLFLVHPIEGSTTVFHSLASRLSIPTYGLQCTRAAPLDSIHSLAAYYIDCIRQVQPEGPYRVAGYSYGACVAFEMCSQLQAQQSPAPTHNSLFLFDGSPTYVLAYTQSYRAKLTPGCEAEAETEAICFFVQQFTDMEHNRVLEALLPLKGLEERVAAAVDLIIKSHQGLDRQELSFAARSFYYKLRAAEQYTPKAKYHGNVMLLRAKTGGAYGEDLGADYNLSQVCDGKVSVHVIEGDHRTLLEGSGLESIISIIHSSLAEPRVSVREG
# PfGluPho inh = PfG6PD enzyme inhibitors, primary screen, biochemical, fluorescence intensity, uHTS. 0.78% of 350,000 active. PfGluPho enzyme, NADPH resazurin-diaphorase fluorescence. AID 504690, 2011. glucose-6-phosphate dehydrogenase-6-phosphogluconolactonase (Plasmodium falciparum 3D7). inhibition, % at 20 µM;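 active = inhibition reaching at least a set limit at 20 µM in the primary screen, cut at about 59% in these data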;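 note: 0% = DMSO wells with substrate and 100% = DMSO wells lacking glucose-6-phosphate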
# H9c2 protect = cardioprotection against H2O2-induced cell death, primary screen, uHTS, H9c2 cells, ATPLite luminescence; H9c2 cardiomyocytes, H2O2 injury protection, 2 h; 0.63% of 360,000 active; protection from H2O2 cell death, % at 20 µM;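 active = compounds giving at least 50% protection of heart cells from peroxide-induced death in the single-dose screen, raw or plate-pattern-corrected value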;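 note: 0% = DMSO wells with peroxide and 100% = DMSO wells without peroxide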
# CRFBP-R2 block = antagonists of CRF-BP/CRF-R2 complex, primary screen, cell-based, HEK293, calcium dye fluorescence, uHTS; CRF-induced calcium fluorescence; inhibition, % at 11.8 µM; 0.59% of 350,000 active;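 active = inhibition of the ligand-induced calcium signal above about 50% at the single tested concentration, limit read from the data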
# aDG glyco act = activators of alpha-DG glycosylation, primary screen, uHTS, Pro5-aDG cells, AlphaScreen. alpha-DG glycosylation AlphaScreen (IIH6); 0% Pro5, 100% B10-LARGE cell signal. 0.22% of 360,000 active. AID 624168, 2012. activation, % at 10 µM;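 active = activation of at least 8% versus controls, or a plate z-score of at least 8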;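 note: Pro5 are CHO cells carrying HIG-tagged alpha-DG that lacks glycosylation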
# PfG6PD confirm = PfG6PD inhibitors, hit retest, confirmation, biochemical, fluorescence intensity, single concentration; shares compounds with PfGluPho inh; recombinant PfGluPho, NADPH-diaphorase-resazurin fluorescence; inhibition, % at 20 µM; 34% of 2,400 active;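 active = inhibition of at least 50% at 20 µM in any single replicate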;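 note: 0% = DMSO with substrate and 100% = DMSO lacking glucose-6-phosphate substrate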
# Diaph ctr 10uM = diaphorase inhibitors and chemical oxidizers, confirmation, counter-screen for P. falciparum G6PD inhibitor project, biochemical, fluorescence intensity, 10 µM NADPH | shares compounds with PfGluPho inh | 39% of 820 active | AID 504862, 2011 | inhibition, % at 20 µM | diaphorase-coupled resazurin reduction, NADPH 10 uM;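 active = average inhibition reaching 50% or more with the compound at 20 µM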;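 note: resorufin red fluorescence formed as diaphorase reduces resazurin using NADPH; 0% = DMSO with enzyme and 100% = DMSO without enzyme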
# Diaphorase 30uM = diaphorase inhibitors and chemical oxidizers, confirmation, counter-screen for P. falciparum G6PD inhibitor project, biochemical, fluorescence intensity, 30 µM NADPH; Diaphorase/resazurin coupled assay, resorufin fluorescence; shares compounds with PfGluPho inh; AID 504863, 2011; 29% of 820 active; inhibition, % at 20 µM;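 active = inhibition averaging 50% or more, tested at 20 µM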;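 note: 0% = DMSO with enzyme and 100% = DMSO wells lacking diaphorase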
# The depositor's hits bear a star; / = no result given.
SMILES,CRFR2-BP ag,FAS-TE inh,PfGluPho inh,H9c2 protect,CRFBP-R2 block,aDG glyco act,PfG6PD confirm,Diaph ctr 10uM,Diaphorase 30uM
NC(=O)CSc1nnc(-c2ccccc2Br)n1-c1cccc(C(F)(F)F)c1,-2,-3,69*,0,-7,0,59*,59*,55*
Cc1cccc(C(=O)Nc2nnc(S(=O)(=O)N3CCOCC3)s2)c1,1,-9,68*,0,-1,0,61*,48,41
Cc1cc2nc3c(=O)[nH]c(=O)[nH]c3nc2c([N+](=O)[O-])c1N,60*,-70,50,-5,-23,0,40,/,/
CN(C)c1ccc(/C=C/c2cccc[n+]2[O-])cc1,15,-9,17,0,-20,0,/,/,/
O=c1cc(-c2ccccc2)oc2cc(O)c(O)c(O)c12,-1,11,102*,9,-6,0,95*,94*,81*
CCOc1ccc(-c2csc(N)c2C(=O)OC)cc1,2,3,66*,-9,-15,0,10,/,/
COC(=O)Cc1sc(-c2ccccn2)nc1-c1ccccc1,-2,9,63*,2,5,0,23,/,/
CCn1c(SCC(=O)Nc2ccccc2Br)nnc1-c1cnccn1,1,-2,40,-2,3,0,/,/,/
Cc1ccc(OCC(=O)Nc2cc(Cl)ccc2-n2cncn2)c(C)c1,-1,28,24,-1,-4,0,/,/,/
CCSc1nnc(NC(=O)c2ccc(Br)s2)s1,8,-9,102*,-9,-8,0,64*,70*,61*
COc1cc2c(cc1OC)C(=O)C(Br)CC2 (stereo unspecified),-2,-2,112*,-17,-2,0,106*,101*,98*
O=C(NCCCn1ccnc1)c1ccc(COc2ccccc2)o1,-2,-12,-1,-2,33,0,/,/,/
O=C(Nc1ccc2nc(-c3ccc4nc[nH]c4c3)[nH]c2c1)c1cccs1,-1,-15,29,31,0,0,/,/,/
Cc1ccc(-n2sc3cc(F)ccc3c2=O)c(C)c1,27,-8,124*,-31,14,3,104*,5,8
COC(=O)c1ccc2c(c1)C(=O)/C(=C/c1ccc(C)cc1)O2,4,-4,2,-3,-21,0,/,/,/
CCOC(=O)NC(O)C(=O)c1ccc(F)cc1 (stereo unspecified),-4,-4,-6,-3,30,0,/,/,/
O=C(CCl)NCCN1C(=O)S/C(=C\c2cccnc2)C1=O,-1,-5,72*,-12,-5,0,66*,-29,-9
CCN1CCN(c2ccc(S(=O)(=O)N3CCCCC3)cc2NC(=O)/C=C/c2ccc(OC(F)F)cc2)CC1,0,14,7,-10,-19,1,/,/,/
NC(=S)NN=Cc1nccc2c(N)cccc12,-2,-1,100*,29,10,1,49,/,/
CCOc1cccc2cc(C(=O)NCc3ccc(OC)cc3)c(=N)oc12,-8,-2,2,-3,2,0,/,/,/
Cc1ccc(C(=O)Nc2nnc(S(=O)(=O)N3CCOCC3)s2)cc1,-3,-5,101*,-4,21,0,62*,52*,51*
